The sample as a whole holds a higher share of hits than the screen did.
TDP1 cell CPT – growth inhibition of DT40 Tdp1-/-;hTDP1 cells with camptothecin (screen for TDP1 inhibitors). chicken DT40 Tdp1-/-;hTDP1 cells + 20 nM CPT, ATP luminescence, 48 h. Potency, µM (top dose mostly 46.2 µM), without a hit: top-dose activity change, negative = growth inhibition, usual class: inhibitors. 420,000 tested, 12% active; note: potency is the fitted concentration of half-maximal effect; nearly all actives have a fitted effect of over 55% in size
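Chicken DT40 Tdp1-/- cells complemented with human TDP1, 400 cells/well, exposed to compounds plus 20 nM camptothecin for at least 48 h at 37 C; viability read as ATP content by CellTiter-Glo luminescence.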
ALOX12 inh – ALOX12 (human) lipoxygenase inhibition; 580,000 tested, 1.1% active; purified 12hLO, xylenol orange hydroperoxide absorbance; Potency, µM (titrated, usually from 108 µM), for inactives: at the highest dose activity change, negative = inhibition, usual class: inhibitors; P18054; note: potency is the fitted concentration of half-maximal effect
Target sequence (P18054 whole entry, looked up): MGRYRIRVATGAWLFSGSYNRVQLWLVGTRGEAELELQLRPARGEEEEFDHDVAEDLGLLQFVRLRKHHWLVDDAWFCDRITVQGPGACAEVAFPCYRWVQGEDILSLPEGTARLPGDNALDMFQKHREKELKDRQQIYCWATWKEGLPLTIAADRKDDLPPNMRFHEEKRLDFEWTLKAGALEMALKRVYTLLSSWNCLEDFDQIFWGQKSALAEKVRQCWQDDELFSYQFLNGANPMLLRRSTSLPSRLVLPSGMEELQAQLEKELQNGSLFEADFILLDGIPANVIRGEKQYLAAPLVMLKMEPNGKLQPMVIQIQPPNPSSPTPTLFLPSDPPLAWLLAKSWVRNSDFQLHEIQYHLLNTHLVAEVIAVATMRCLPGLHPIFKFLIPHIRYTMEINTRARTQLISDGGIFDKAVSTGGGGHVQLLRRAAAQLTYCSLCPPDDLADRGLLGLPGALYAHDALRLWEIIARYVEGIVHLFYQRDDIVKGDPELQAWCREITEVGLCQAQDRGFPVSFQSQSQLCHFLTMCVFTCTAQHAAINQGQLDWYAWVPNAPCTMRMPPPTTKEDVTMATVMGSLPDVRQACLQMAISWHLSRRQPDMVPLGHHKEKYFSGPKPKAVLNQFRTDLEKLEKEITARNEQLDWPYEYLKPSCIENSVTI
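Purified human 12hLO at 150 nM in 25 mM Hepes, 0.01% Triton X-100, pH 7.0, preincubated 15 min at room temperature with compound. Reaction started with 40 uM arachidonic acid, 30 min at room temperature. Hydroperoxide measured by Fe-xylenol orange, 573/405 nm absorbance ratio.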
DT40 TDP1 no CPT – qHTS for Inhibitors of human tyrosyl-DNA phosphodiesterase 1 (TDP1): qHTS in cells in absence of CPT. DT40 Tdp1-/- hTDP1 cells, no CPT, ATP luminescence, 48 h. Potency, µM (titrated, usually from 46.2 µM), for the others: at the top dose activity change, negative = growth inhibition, usual class: inhibitors. 420,000 tested, 15% active. AID 686978, 2013; note: potency is the fitted concentration of half-maximal effect; nearly all actives have a fitted effect of over 55% in size
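A cellular qHTS used chicken DT40 cells lacking endogenous Tdp1 but carrying stably transfected human TDP1. Compounds were applied without camptothecin, and cell growth kinetics were judged by ATP-dependent luminescence after ≥48 hr.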
HT1080NT lethal – kills 2HG-producing HT-1080-NT fibrosarcoma cells; HT-1080-NT fibrosarcoma viability, CellTiter-Glo ATP luminescence, 48 h; Potency, µM (series often up to 46.1 µM), for inactives: top-dose activity, negative = less viability, actives largely listed as cytotoxic; 360,000 tested, 1.6% active;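 note: NT is the 2HG producing partner of a matched IDH1 knockdown line; potency is the fitted concentration of half-maximal effect; 0% = DMSO-treated cells and -100% = media-only wells without cells; nearly all actives have a fitted effect of over 55% in size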
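A 48-hour cytotoxicity screen used HT-1080-NT cells plated 2 hours before compound delivery. ATP-based CellTiter-Glo luminescence measured viability, normalized to DMSO and no-cell controls.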
HT1080 IDH1KD tx – kills HT-1080 cells with IDH1 knockdown. Potency, µM (doses to about 46.1 µM), inactives show at the highest dose activity, negative = toxicity, most hits filed as cytotoxic. HT-1080 IDH1 knockdown viability, ATP luminescence, 48 h. 360,000 tested, 2% active. AID 686971;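 note: potency is the fitted concentration of half-maximal effect; 0% = DMSO wells and -100% = cell-free medium wells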
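HT-1080-IDH1KD cells (IDH1 knocked down), 750/well in RPMI with 5% FBS, treated with compound 48 h at 37 degrees C. Viability by CellTiter-Glo luminescence, normalised to DMSO and no-cell wells; concentration-response curves classed.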
IL1B secr inh – inflammasome signaling inhibition, IL-1 beta readout; THP-1 LPS/ATP IL-1B secretion, AlphaLISA, 16 h; active compounds read low; activity change, % at 57.5 µM; 360,000 tested, 4.7% active; AID 743279; in the data active = activity change below about -50%; inconclusive = mostly about -30% to -49%
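THP-1 cells pretreated 1 hr with compounds (up to 57.5 uM final), then stimulated with LPS (250 ng/mL final) plus ATP (1.25 mM final); secreted IL-1B measured by AlphaLISA after 16 hr, decreased signal indicating inhibition.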
* hit, by the source's call; i = inactive; ? = inconclusive; nt = no result given; ! = repeats disagree; [ ] = another dose, or the depositor's remark. Unless noted, calls come from the whole dose curve; as a rule, active = well fitted curve in the direction sought with a large enough effect; inconclusive = small, poorly fitted or top-dose-only effect, or another doubt; inactive = no such curve, though single readings can be large; an effect the other way counts as inactive or inconclusive. Unless noted, % is set by controls: 0 for no effect and ±100 for the full control effect.

SMILES	TDP1 cell CPT	ALOX12 inh	DT40 TDP1 no CPT	HT1080NT lethal	HT1080 IDH1KD tx	IL1B secr inh
COc1ccc(CN2CCCC3(Cc4ccccc4CN(C(C)=O)C3)C2)cc1 (stereo not drawn)	nt	8%[6.33 µM]	nt	nt	nt	nt
CC(=O)N1CC2(CCCCN2C2COC2)Cc2ccccc21 (stereo not drawn)	nt	0%[6.33 µM]	nt	nt	nt	nt
Cc1ccc(S(=O)(=O)c2cc3c(=O)n4ccccc4nc3n(Cc3ccco3)c2=N)cc1C	?	0%	?	2%	4%	-24
O=C(COC(=O)c1cc2c(F)cccc2s1)NCC1CCCO1 (stereo not drawn)	nt	19%	nt	nt	nt	nt
O=C(N/N=C/c1cn(-c2ccccc2)nc1-c1cccnc1)c1ccc(F)cc1	?	459%	?	-22%	-26%	?
COC(=O)C1=C(C)N(C)C(=O)NC1c1ccccc1OC(F)F (stereo not drawn)	nt	40%	nt	nt	nt	nt
Cc1ccc(SC[C@H](Cc2ccccc2)N2CCN(CCc3ccccc3)CCC2=O)cc1	?	-5%	?	-28%	?	-17
CC(C)(C)C(=O)NNC(=O)c1cc(C(C)(C)C)nn1Cc1ccccc1	-14%	80%	-23%	-6%	-16%	17
O=C(CNc1cccc2ccccc12)N/N=C/C=C/c1ccco1	-26%	32µM*	?	4%	1%	?
Cc1[nH]c2ccccc2c1CCNC(=O)c1ccc2c(c1[N+](=O)[O-])C(=O)c1ccccc1C2=O	4.6µM*	0%	2.9µM*	-17%	?	-103*
COc1ccc(-c2cc(C3CCN(C(=O)OC(C)(C)C)CC3)[nH]n2)cc1	?	-1%	?	-7%	-10%	-84*
COc1ccc(C)cc1-n1nnnc1SCc1nc(CC(C)C)no1	nt	-3%	nt	nt	nt	nt
CCOc1ccc(-c2nc(N)ncc2Oc2ccc(OC)cc2)c(O)c1	-5%	16µM*	2%	23µM*	?	-87*
CC(=O)Nc1cccc(NC(=O)c2cc(-c3cccnc3)nc3ccc(Br)cc23)c1	18µM*	-1%	18µM*	?	?	-19
Cc1cc(C(=O)OCC(=O)N(C)c2c(N)n(Cc3ccccc3)c(=O)[nH]c2=O)c(C)n1-c1ccccc1	?	?	-26%	-7%	-5%	-55*
COc1ccccc1Oc1ccc(S(=O)(=O)N2CCOCC2)cc1S(=O)(=O)N1CCOCC1	8%	-1%	-21%	2%	0%	-17
Cc1ccccc1Cn1c2ccccc2c2cnn(CC(=O)N3CCC(C)CC3)c(=O)c21	21µM*	?	15µM*	nt	nt	nt
CC(=O)c1ccc(NC(=S)NC(C)c2ccc(Cl)cc2Cl)cc1 (stereo not drawn)	?	?	29µM*	?	?	-73*
CCOC(=O)C1CCCN(CC(=O)/C=C2/N(C)c3ccccc3C2(C)C)C1 (stereo not drawn)	?	?	13µM*	-6%	-11%	-9
COCCOCc1nc(C2CCCCN2C(=O)Nc2cccc(Cl)c2)no1 (stereo not drawn)	nt	45%	nt	nt	nt	nt
Cc1ccc(C2=C(c3ccc([N+](=O)[O-])cc3)C(=O)OC2)cc1C	?	-21%	18µM*	-7%	-9%	-2
O=C(CN1CCN(c2ccc([N+](=O)[O-])c3cnccc23)CC1)Nc1cccc(F)c1	nt	3%	nt	nt	nt	nt
Fc1ccc(-n2nnc(-c3cccnc3)n2)cc1	3%	?	-22%	3%	6%	33
COc1cccc2c3cccc(OC)c3c3[nH]cnc3c12	?	-8%	7.3µM*	-26%	21µM*	-102*
Cc1cc(C)nc(/N=C(\N)Nc2ccc(OCCC(C)C)cc2)n1	9.2µM*	-32%	12µM*	15µM*	23µM*	-98*
SMILES	TDP1 cell CPT	ALOX12 inh	DT40 TDP1 no CPT	HT1080NT lethal	HT1080 IDH1KD tx	IL1B secr inh
Cc1nc(NCCc2cnc[nH]2)c2oc3ccccc3c2n1	-29%	0%	0%	0%	-6%	0
CC(C)(C)c1ccc(-n2ncc3c2CCCC3NC(=O)c2ccco2)cc1 (stereo not drawn)	21µM*	5%	15µM*	-19%	-23%	56
COc1ccc(-n2nc([N+](=O)[O-])c(=NCCC3=CCCCC3)n2O)cc1	21µM*	7%	?	-14%	-12%	-55*
O=C(c1ccc(-c2ccccc2)c(F)c1)C1CCCN(CCCn2cccn2)C1 (stereo not drawn)	16µM*	10%	?	-7%	-11%	?
Clc1ccc(OCc2nn3c(-c4ccco4)nnc3s2)cc1	?	-33%	18µM*	-1%	-2%	-17
CC(C)C(=O)Nc1c(-c2cccc(Cl)c2)c(=O)c2ccccc2n1C	18µM*	i	23µM*	0%	-1%	8
CC(C)c1noc(CC2CCN(C(=O)c3ccc(F)c(Cl)c3)CC2)n1	nt	19%	nt	nt	nt	nt
COc1ccc(CNC(=O)c2cccc(OCc3ccccc3)c2)cc1	nt	6%	nt	nt	nt	nt
Cc1ccc(-c2ccc(=O)n(C(C)C(=O)Nc3ccccc3C)n2)cc1 (stereo not drawn)	nt	-7%	nt	nt	nt	nt
CCc1noc(-c2ccn3c(CNC(=O)Cc4cccc(OC)c4)nnc3c2)n1	nt	8%	nt	nt	nt	nt
COc1ccc(OC)c(C(=O)NC(CC(N)=O)c2ccc(NCCOc3ccccc3)c([N+](=O)[O-])c2)c1 (stereo not drawn)	?	-14%	?	6%	0%	-3
Cc1noc(-c2ccc(C(F)(F)F)cc2)c1NC(=O)Nc1ccc(Cl)cc1	4.6µM*	58%	3.7µM*	?	?	-53*
CCC(=O)c1cc(F)ccc1OCC(=O)N1CCN(c2ccc(F)cc2)CC1	18µM*	-3%	21µM*	-27%	-9%	5
c1ccc(-c2ccn[nH]2)cc1	nt	36%	nt	nt	nt	nt
CN(Cc1ccccc1)C(=O)c1ccc(Nc2nc(C(N)Cc3ccc(C(F)(F)F)cc3)cs2)nc1 (stereo not drawn)	12µM*	?	12µM*	nt	nt	-105*
Cc1onc(-c2ccccc2Cl)c1C(=O)Oc1ccc(Cl)cc1Cl	16µM*	-28%	21µM*	nt	nt	nt
COc1ccc(S(=O)(=O)Nc2c(C)nn(C)c2C)cc1Br	-25%	6%	?	-11%	-6%	13
COc1ccc(Cn2c(=O)n(Cc3ccco3)c(=O)c3oc4ccccc4c32)cc1	?	-4%	23µM*	nt	nt	nt
CC(C)c1ccccc1NC(=O)CSC1=Nc2ccccc2C2CC=NN12 (stereo not drawn)	nt	37%	nt	nt	nt	nt
COc1ccccc1NC(=S)NCCC(c1ccccc1)c1ccccc1	?	35µM*	?	-15%	-7%	25
O=C(CN1CCCc2nc(C3CC3)ncc2C1=O)N1CCc2ccccc2C1	nt	30%	nt	nt	nt	nt
